This is one part of a sample in which hits are shown more often than they occur.
SF1 inhibitor = inhibitors of human nuclear receptor SF-1 | CHO-K1 Gal4-SF-1 LBD luciferase reporter | inhibition, % at 10 µM | 65,000 tested, 0.55% active | AID 525;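 active means inhibition above the mean inhibition of all tested compounds plus 3 SD, cut at about 48% in these data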
Target sequence (Q13285 whole entry, looked up, the tested form may be a part): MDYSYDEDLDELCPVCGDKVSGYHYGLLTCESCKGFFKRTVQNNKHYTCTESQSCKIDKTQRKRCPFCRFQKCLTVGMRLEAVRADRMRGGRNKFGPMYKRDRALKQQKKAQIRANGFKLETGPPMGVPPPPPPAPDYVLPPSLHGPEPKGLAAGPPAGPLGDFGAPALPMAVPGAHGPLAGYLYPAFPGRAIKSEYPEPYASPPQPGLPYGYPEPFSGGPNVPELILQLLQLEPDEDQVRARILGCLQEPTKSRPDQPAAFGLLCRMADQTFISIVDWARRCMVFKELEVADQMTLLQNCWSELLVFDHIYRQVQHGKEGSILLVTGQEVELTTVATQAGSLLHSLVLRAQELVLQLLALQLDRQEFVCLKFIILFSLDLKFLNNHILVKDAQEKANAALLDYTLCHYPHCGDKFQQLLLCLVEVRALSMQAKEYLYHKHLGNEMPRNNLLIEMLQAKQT
Numbers stand for hits; – = inactive.

SMILES	SF1 inhibitor
CCOc1cc(C(=O)Nc2ccc(S(=O)(=O)N3CCOCC3)cc2)cc(OCC)c1OCC	–
CS(=O)(=O)c1nc(-c2ccccc2)cc(C(F)(F)F)n1	52
COc1ccc(CCNc2ncnc3c2oc2ccccc23)cc1OC	72
CC(NC(=O)Nc1nnc(C(F)(F)F)s1)(C(F)(F)F)C(F)(F)F	93.9
COc1ccc(-n2c(Cc3cccn3C)nnc2SCC(=O)Nc2cccc(OC)c2)cc1	–
CC(C)CC(NC=C1C(=O)OC(C)(C)OC1=O)C(=O)O (stereo not given)	–
O=C(CN1C(=O)NC2(CCCCCC2)C1=O)c1ccc2c(c1)OCCO2	–
CC1(C)Cc2c(c(-c3ccccc3)nc(N3CCCC3)c2C(N)=O)CO1	–
CN(CC1CCCO1)S(=O)(=O)c1ccc(C(=O)Nc2nc(-c3ccccn3)cs2)cc1 (stereo not given)	70.1
COc1ccc(-n2nnnc2SCC(=O)c2cc3ccccc3o2)cc1	–
Cc1ccnc2ccc(-c3nc4ccccc4o3)cc12	–
CC(=O)Nc1ccc(-n2c(C)c(C(C)=O)c(C(C)=O)c2C)cc1	–
COc1ccc(C2=NOC(C(=O)NCCCN3CCOCC3)C2)cc1 (stereo not given)	–
CC(C)(C)c1ccc(-c2cc(N)n[nH]2)cc1	48
O=C1CC(NCCN2CCOCC2)C(=O)N1Cc1ccc(N2CCCC2=O)cc1 (stereo not given)	–
COc1ccc2c(c1)CCc1c(C(=O)NCCN3CCOCC3)noc1-2	–
CC(=O)c1ccc(Nc2ncnc3c2oc2ccccc23)cc1	–
COc1ccc(S(=O)(=O)N(C)CC(=O)NC2CC2)cc1	–
c1cn(CC2(Cn3ccnc3)COC2)cn1	–
COc1cc(C2C(C#N)=C(N)Oc3cc(N(C)C)ccc32)cc2c1OCO2 (stereo not given)	59
CNc1ccccc1-n1ccc(-c2ccccc2)n1	–
CCOc1ccc(N2C(=O)c3cccnc3C2Nc2ccc(C)cc2)cc1 (stereo not given)	–
COc1cc2nc(=S)n3[nH]c(CCn4nc(C)cc4C)nc3c2cc1OC	61
Cc1cccc(Cn2c(N3CCCCC3C)nc3c2c(=O)[nH]c(=O)n3C)c1 (stereo not given)	–
CC12CCC(C(=O)N3CCN(C(=O)C45CCC(C)(C(=O)O4)C5(C)C)CC3)(OC1=O)C2(C)C	–
SMILES	SF1 inhibitor
Cc1ccc(-n2ncc3c(N4CCCC(C)C4)ncnc32)c(C)c1 (stereo not given)	–
COc1ccc(C2(CN(C(C)=O)C(C)=O)CCCC2)cc1OC	–
Cc1noc(C)c1COC(=O)c1cc2c3ccccc3n(C)c2s1	–
CCN1C(=O)N(CN2CCOCC2)C2C1N(CN1CCOCC1)C(=O)N2CC (stereo not given)	–
COc1ccc(-c2nc(CS(=O)CC(=O)N3CCCC3)c(C)o2)cc1 (stereo not given)	–
Clc1ccc2oc(-c3ccccn3)nc2c1	–
COc1cccc(NC(=O)CSc2ccc3nnc(-c4ccncc4)n3n2)c1	–
CCO/C=C/C(O)(CNC(=O)COc1ccccc1F)C(F)(F)F (stereo not given)	–
CC(=O)NC1Sc2ccccc2N=C1c1ccccc1 (stereo not given)	–
CCC1Oc2ccccc2N(CC(=O)Nc2ccccc2OC)C1=O (stereo not given)	–
c1c2c(cc3sc(N4CCOCC4)nc13)OCO2	–
Cc1c(C(=O)O)sc(=S)n1CCOc1ccccc1	–
COC(=O)c1ccc(S(=O)(=O)NCCSc2nnc3c4ccccc4n(C)c3n2)cc1	–
c1ccc(N2CCN(c3nc4cc5c(cc4s3)OCO5)CC2)cc1	–
CN(C(=O)C12CC3CC(CC(C3)C1)C2)C1CCS(=O)(=O)C1 (stereo not given)	–
COc1ccc(N2CCN(CCNC(=O)CCNS(=O)(=O)c3cccs3)CC2)cc1	–
CCOC(=O)CCNC(=O)Nc1ccc2nc(C)n(Cc3cccc(Cl)c3)c(=O)c2c1	–
Cc1cccc(CN2CCN(CC(=O)NCc3ccc(F)cc3)C2=O)c1	–
O=C(Nc1ccc(S(=O)(=O)N2CCOCC2)cc1)c1cccs1	–
COc1ccc2[nH]c(=O)c(CN(C(=O)c3ccco3)C3CCCCC3)cc2c1	–
COc1cccc(-c2nnc(Nc3nc4c(F)cccc4s3)o2)c1	–
COc1ccccc1-c1nnc(Nc2nc3c(OC)cccc3s2)o1	67.0
CNC(=O)Nc1ccccc1NC(=O)NC	–
Cc1ccc2c(c1)NC(=O)C(CC(=O)NCCCN1CCN(c3cc(Cl)ccc3C)CC1)O2 (stereo not given)	–
CCN1C(=O)/C(=C2/Sc3ccc(OC)cc3N2C)SC1=Nc1cccc(O)c1	51
SMILES	SF1 inhibitor
O=C(NCc1ccco1)Nc1ccc(Br)cc1Cl	–
Cc1ccc(NC2=NC(c3ccc(C)cc3)n3c(nc(C)cc3=O)N2)cc1 (stereo not given)	–
COc1ccc(OC)c(NC(=O)CSc2nnc(CNc3ccc(F)cc3)o2)c1	–
COC(=O)C1=C(CN2CCCc3ccccc32)NC(=O)NC1c1ccc(F)cc1 (stereo not given)	74.8
Cc1cc(C)n2nc(SCC3COc4ccccc4O3)nc2n1 (stereo not given)	–
O=S(=O)(NCCSc1nnnn1-c1ccccc1)c1cccs1	–
COC(=O)c1nn(-c2ccc(-c3ccccc3)cc2)cc1O	56

Assay outcomes as filed in PubChem BioAssay.
